Our source for the INHIBITION values is ChEMBL document CHEMBL4513216, “Probing the Open Global Health Chemical Diversity Library for Multistage-Active Starting Points for Next-Generation Antimalarials” (ACS Infect Dis, 2020).

In all, about 69,000 compounds went through this assay and about 8,600 (12%) showed an effect of 50% or more. This excerpt belongs to a sample that is enriched for strong results.

The subject of the assay is Plasmodium berghei. As to the kind of experiment: Screen against P. berghei liver stage (PbLuc), transformed with Luciferase, at 10uM. In kind it is functional, HepG2. Particulars: tested at 10 uM.
On to `Cc1noc(C)c1CNC(C(=O)N1CCOCC1)C(C)C` (configuration not stated), for which the INHIBITION is 22.2%.
As for `Cc1nc(CN2C(=O)C[C@@H]3[C@@H]2CCN3S(=O)(=O)C2CC2)cs1`, the INHIBITION was -64.1%.
`Cc1cc(NC(=O)CN2CCc3c(nc(C(C)C)n3C)C2)n(C)n1`: the INHIBITION was 36%.
As to `Cc1cc(C(=O)N2CCCC2c2noc(C(C)C)n2)c(C)o1` (configuration not stated), the INHIBITION is reported as 4.52%.
As to `CN(C)c1ccc(CN(CCCn2ccnc2)Cc2c[nH]cn2)cc1`, the INHIBITION is given as 80.2%.
The value for `COc1ccccc1C(C)N1CCN(S(=O)(=O)N(C)C)CC1` (configuration not stated) was 14.7%; that for `COCc1nc2cc(NCc3sc(C)nc3C)ccc2o1` was 65.4%; that for `COc1cc(OC)c2nc(NCCN3CCNC3=O)cc(C)c2c1` was 7.92%.
As for `CC(=O)N1C[C@H](NC(=O)c2csc(C(C)C)c2)[C@@H](C(C)C)C1`, the INHIBITION turned out to be 51.1%.
Consider `CC(C)c1ccc(CC(=O)N2CCCC3(CN(C)C(=O)O3)C2)cc1` (configuration not stated), for which the INHIBITION is given as 24.3%.
On to `CC(NC(=O)c1cccs1)C(=O)NS(=O)(=O)Cc1ccc(C#N)cc1` (configuration not stated), for which the INHIBITION was 53.3%.
Take `CCn1cc(CN2C[C@@H]3CC[C@H]2CN(C(=O)c2cnccn2)C3)cn1`: the INHIBITION amounted to 21.5%.
Regarding `Cc1ccc(C(=O)N2CCC3(CC2)CC(N2CCCC2)C3)cc1`, the INHIBITION stood at 39.9%.
For `Cc1ccc(C(=O)NC2CCN(CC(=O)N(C)c3ccccc3)CC2)o1`, the INHIBITION was found to be 7.27%.
Turning to `COc1ccc2c(c1)OC1(CCN(Cc3ccccc3C)CC1)CC2=O`, the INHIBITION is given as 5.56%.
As to `Cc1nccc(C2CN(C(=O)c3cncnc3)C2)n1`, the INHIBITION is -14.2%.
In the case of `O=C(c1ccco1)N1CCO[C@@H]2CNCC[C@@H]2C1`, the INHIBITION is reported as -0.388%.
For the compound `O=C1CC[C@H]2[C@H](CCN2c2ncc(F)cn2)N1c1cccnc1`, the INHIBITION is 0.542%.
Regarding `CC(=O)c1ccc(NCc2cc3n(n2)CCCN(S(C)(=O)=O)C3)nc1`, the INHIBITION is recorded as 50.3%.
On to `CCN(Cc1c(C)nn(CC)c1C)S(=O)(=O)c1cnn(C)c1C`, for which the INHIBITION is recorded as 38.3%.
The same measure for `O=C(CCc1ccsc1)N1CCCC(N2CCNC2=O)C1` (configuration not stated): -5.26%; for `Cc1cc(N2CCC(n3cc(CCCO)nn3)CC2)ccn1`: 41%; for `Cc1noc(C)c1Cc1nc(N(C)C)no1`: 19.9%.
Regarding `COc1ncccc1NC(=O)N(Cc1ccc(C(N)=O)cc1)C1CC1`, the INHIBITION was -35.7%.
The same measure for `CC(NC(=O)N1CCNC(=O)CC1)c1c(F)cccc1Cl` (configuration not stated): -36.75%; for `O=C(c1cc(C2CCCC2)no1)N1CCCCC1`: -12.5%; for `CCS(=O)(=O)c1ccccc1N1CCC(NC(=O)C2CC2)CC1`: -9.37%.
With `CCCc1noc(CCC(=O)N2CCCC2c2ccc(OC)cc2)n1` (configuration not stated), the INHIBITION is given as 0.914%.
In the case of `c1cncc(CN2CCc3ncnc(C4CCOC4)c3CC2)c1` (configuration not stated), the INHIBITION is on record as 30.7%.
Regarding `Cc1cc(C(=O)N2CCc3nnc(N)cc3C2)c(C)n1C1CC1`, the INHIBITION is listed as -15.8%.
`O=C1CSC(c2cccnc2)c2c(n(C3CCOCC3)[nH]c2=O)N1` (configuration not stated): the INHIBITION is listed as 48.1%.
The same measure for `CC(C)C(=O)Nc1cccc(CNC(=O)CSCc2ccccn2)c1`: 24.2%; for `Cc1cnc2n(c1=O)C(CC(=O)NCc1ccc(F)cc1)CS2` (configuration not stated): 18.3%; for `Cc1ccc(CSc2nc(N)cc(NCCS(=O)(=O)N(C)C)n2)cc1`: 23.5%.
The same measure for `Cc1cc(C)cc(CN2C[C@H]3COC[C@H](N4CCN(C)CC4)[C@H]3C2)c1`: 47.4%; for `Cc1csc([C@@H]2C[C@@H]3CCN(Cc4cnn(C)c4)C[C@H]3O2)n1`: -3.19%.
Consider `O=C(CCC1CCCO1)NCCCO` (configuration not stated), for which the INHIBITION was 51%.
With `COCCCNC(=O)CN1CCSC(c2ccccc2)C1` (configuration not stated), the INHIBITION is on record as 3.88%.
As to `Cc1ccccc1NC1CCN(C(=O)CCc2ccco2)CC1`, the INHIBITION amounted to -26.6%.
The same measure for `O=c1[nH]c2ccccc2cc1CNCCCN1CCOCC1`: 36.4%.
The same measure for `O=C1CCC2(CCN(Cc3ccc(F)cc3)CC2)N1CCN1CCCC1`: -22.1%; for `CC(C)C[C@H](N)C(=O)N1CC2(CCNCC2)c2cc(Cl)ccc21`: -28.2%; for `Cc1n[nH]c(C)c1C1COCCN1C(=O)Cc1ccccc1F` (configuration not stated): 83.4%.
Consider `Cc1nc(C)n(CC2CCCN(CCOc3ccc(F)cc3)C2)n1` (configuration not stated), for which the INHIBITION is 4.52%.
The value for `Cc1cc2c(c(-c3cncc(C(=O)N4CCCC4)n3)c1)OC(CN)C2` (configuration not stated) was 57.3%; that for `CN(C)S(=O)(=O)c1csc(C(=O)N2CCSCC2)c1` was 65.6%; that for `O=C(CCn1cc(Cl)cn1)N1CCCC(O)(CO)CC1` (configuration not stated) was -15.6%.
The value for `CSc1ccc(CN(CCO)C(=O)CCOc2ccccc2)cc1` was 15.7%.
As to `CC(C)c1nc(CN(C)C2CCN(CCc3ccncc3)C2)no1` (configuration not stated), the INHIBITION came to -16%.
With `CC(C)(C)c1cc(NC(=O)CNC2CCc3ncnn3C2)on1` (configuration not stated), the INHIBITION was 48.4%.
The value for `CNS(=O)(=O)c1ccc(CNC(=O)NCC2CCC2)cc1` was -75.2%.
On to `Cc1cccc(CN2C(=O)C[C@H]3[C@@H]2CCN3Cc2ccc(F)cc2)n1`, for which the INHIBITION was determined as -4.82%.
